Some structures have more than one record in an assay (separate samples or runs), and their calls can disagree. Active and inactive are the calls of the source. How the source made its calls: active means hit-call score of the fitted dose curve at least 0.9, where 1 is the maximum; inactive means score below 0.9.
Read-out: Transforming growth factor beta 1 (TGFb1), TGFB1 (gene 7040)
Assay: BSK_KF3CT_TGFb1: BioMAP Diversity Plus: KF3CT Assay for Transforming growth factor beta 1 (TGFb1) Biomarker Activity (AID 2283072)
Conditions: primary human keratinocytes with fibroblasts; actives raise or lower the signal
Method in brief: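 Human keratinocyte/foreskin fibroblast co-culture; TGF-b1 measured by ELISA 24 h after dosing, fitted bidirectionally versus DMSO. Cytotoxicity checked in parallel cultures by total protein (SRB staining, 560 nm).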

| Compound | AC50 | outcome |
| --- | --- | --- |
| CC(C)CCCC(C)CCO (configuration not stated) | 30.1 µM (active) | – |
| CCN(CC)c1ccc(C=O)cc1 | – | inactive |
| O=C=Nc1cccc2c(N=C=O)cccc12 | – | inactive |
| CCN(CC)c1ccc(N=Nc2ccccc2)cc1 | – | inactive |
| Cc1cc(O)c(C(C)(C)C)cc1C(C)(C)C | 3.85 µM (active) | – |
| Cc1cnccn1 | – | inactive |
| Brc1nc2ccccc2s1 | – | inactive |
| CCN(CC)c1ccc2c(c1)Oc1cc(N(CC)CC)ccc1C21OC(=O)c2ccccc21 | – | inactive |
| Cc1ccc(O)c(-n2nc3ccccc3n2)c1 | – | inactive |
| Cc1ccc(S(=O)(=O)C(I)I)cc1 | – | inactive |

Read-out: C-C motif chemokine 2 (Homo sapiens) (UniProt P13500)
Assay: BSK_KF3CT_MCP1: BioMAP Diversity Plus: KF3CT Assay for Monocyte Chemoattractant Protein 1 (MCP1/CCL2) Biomarker Activity (AID 2283073)
Conditions: primary human keratinocytes with fibroblasts; actives raise or lower the signal
Method in brief: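 Human keratinocyte plus foreskin fibroblast primary co-culture exposed to chemical for 24 h. MCP-1 levels measured by ELISA. Bidirectional curve fitting relative to DMSO negative control as baseline.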

| Compound | outcome | AC50 |
| --- | --- | --- |
| O=S(=O)(OCC(F)(F)F)C(F)(F)C(F)(F)C(F)(F)C(F)(F)F | inactive | – |
| C=CC(=O)OCC(F)(F)C(F)(F)C(F)(F)C(F)(F)C(F)(F)C(F)(F)C(F)(F)C(F)F | inactive | 30 µM (active) |
| NS(=O)(=O)C(F)(F)C(F)(F)C(F)(F)C(F)(F)C(F)(F)C(F)(F)F | inactive | – |
| CC(C)CCCC(C)CCO (configuration not stated) | – | 33.5 µM (active) |
| CCN(CC)c1ccc(C=O)cc1 | inactive | – |
| O=C=Nc1cccc2c(N=C=O)cccc12 | inactive | – |
| C=CC(=O)OCCC(F)(F)C(F)(F)C(F)(F)C(F)(F)F | inactive | – |
| OCCCCC(F)(F)C(F)(F)C(F)(F)C(F)(F)F | inactive | – |
| O=C(O)CCC(F)(F)C(F)(F)C(F)(F)C(F)(F)C(F)(F)C(F)(F)C(F)(F)F | inactive | – |
| CCN(CC)c1ccc(N=Nc2ccccc2)cc1 | inactive | – |
| O=S(=O)(Cl)C(F)(F)C(F)(F)C(F)(F)C(F)(F)C(F)(F)C(F)(F)C(F)(F)C(F)(F)F | inactive | – |
